Experimental findings from PubChem BioAssay AID1053188 (Broad Institute, 2014) are described below.

Where “and” joins values, the source holds several entries; their conditions need not be identical. Equal values may be shown once. About 780 (0.94%) of roughly 83,000 compounds were called active.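 Rule for the calls: active = mean inhibition of at least 50% with a set share of replicates also reaching that level; inconclusive = no clear call, values can overlap the other calls; inactive = the rest.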 What follows is part of a selection rich in actives, with near analogues and random picks from the rest. More than one record can exist for a structure, and the calls need not agree.

The test can be described thus: CD40 pathway blockade in BL2 B cells – cell-based, luciferase reporter, single point, primary screen (AID 1053188).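 Note: 0% = neutral control wells and 100% = IKK inhibitor VII at 50 µM.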 The note with it: BL2 NF-kB luciferase reporter, CD40L-induced, 4 h, stronger effect = higher value; at 10 µM unless noted. For orientation: A reporter such as luciferase makes a cellular process visible.
As usually defined, the inhibition is the relative decrease from the control value, in per cent. Take `CN1C(=O)c2cc(NS(=O)(=O)CC(F)(F)F)ccc2OC[C@H]2O[C@@H](CC(=O)NCc3ccc(Cl)c(Cl)c3)CC[C@@H]21`: the inhibition is -2.48% [at 25 µM] (inactive).

As to `CCCCC(=O)Nc1ccc2c(c1)OCCO2`, the inhibition was -54.6% (inactive).

As for `CC1CCCC(NC(=O)c2cc(S(=O)(=O)N3CCCCC3)ccc2Cl)C1C` (stereo unspecified), the inhibition was 6.89% (inactive).

Turning to `CCNC(=O)C1(C)CCCN1C(=O)c1ccc(N(C)C)cc1` (stereo unspecified), the inhibition is -1.06% (inactive).

For the compound `N#C[C@@H]1[C@H](c2ccccc2)[C@H](CO)N1C(=O)CN1CCOCC1`, the inhibition is -6.4% [at 25 µM] (inactive).

For `C/C=C/c1ccc(C2[C@H]3CNC[C@@H]2N3Cc2cccc(OC)c2)cc1` (stereo partly specified), the inhibition was -2.62% (inactive) and -20.4% (active).

On to `Cc1ccc(-c2ccccc2[C@H]2[C@@H](C#N)N(c3ncc(-c4ccccc4)s3)[C@@H]2CO)cc1`, for which the inhibition was 50.1% [at 25 µM] (active).

With `CC(=O)Oc1ccc(-c2cccc(C(=O)N3CCCCC3)c2)cc1`, the inhibition was -16.5% (inactive).

On to `C[C@@H]1CC=CC[C@@H](c2ccccc2)NC(=O)[C@H](C)N(C)C(=O)c2ccccc2O1` (mixture of isomers), for which the inhibition is 8.95% [at 25 µM] (inactive).

For `N#C[C@@H]1N[C@@H](CO)[C@@H]1c1ccc(C#Cc2ccccc2F)cc1`, the inhibition was -72.6% [at 25 µM] (active).

On to `COc1ccc(NC(=O)c2cc3nc(-c4ccccc4)cc(C)n3n2)cc1OC`, for which the inhibition is -3.33% (inactive).

For the compound `CCOC(=O)C1(Cc2cccc(OC)c2)CCN(Cc2csc(C(C)=O)c2)CC1`, the inhibition is 21.6% (inactive).

For `COc1ccc2c3c(n(C)c2c1)[C@H](CO)N(C(C)=O)CC31CN(Cc2ccc(Cl)cc2)C1`, the inhibition was 68% [at 25 µM] (active).

As for `Cc1nnc2sc(-c3ccco3)nn12`, the inhibition is 4.37% (inactive).

On to `CCC(=O)N1[C@@H](CO)[C@@H](c2ccc(C3=CCCC3)cc2)C12CN(C(=O)COC)C2`, for which the inhibition is -9.07% [at 25 µM] (inactive).

As for `O=C(O)C(c1cccs1)C1(O)CCCCC1` (stereo unspecified), the inhibition is 6.28% (inactive).

`COc1ccc(NC(=O)N2CCCC(c3nc(-c4ccc(F)cc4)no3)C2)cc1` (stereo unspecified): the inhibition was -2.8% (inactive).

On to `COc1ccc2c(C)cc(SCC(=O)NCC3CCCO3)nc2c1` (stereo unspecified), for which the inhibition is 1.77% (inactive).

Regarding `Cc1ccc(CNC(=O)COC(=O)C2CCC2)cc1`, the inhibition was -4.82% (inactive).

For the compound `O=C(NNC(=O)C1CCN(c2ncccn2)CC1)c1ccccc1`, the inhibition was 16.9% (inactive).

With `COC(=O)C1=C(N)Oc2c(oc(CO)cc2=O)C1c1c(F)cccc1Cl` (stereo unspecified), the inhibition is 1.5% (inactive).

Consider `Cc1cccc(-c2ccccc2[C@@H]2[C@H](C#N)N(c3ncc(-c4ccccc4)s3)[C@H]2CO)c1`, for which the inhibition was -6.41% [at 25 µM] (inactive).

As for `CC(C)c1nc(-c2ccccn2)no1`, the inhibition was -17.2% (inactive).

In the case of `COc1ccccc1C(=O)NNC(=O)c1ccc(NC(=O)c2ccccc2)cc1`, the inhibition was 11.1% (inactive).

With `O=C(Nc1ccc2c(c1)OCCO2)c1ccncc1`, the inhibition was -42.5% (inactive).

In the case of `N/C(=N\OC(=O)Cc1ccc([N+](=O)[O-])cc1)c1ccccn1`, the inhibition was 64.7% (active).

As for `COc1ccc(C(=O)Nc2ccccc2C(=O)N/N=C/c2ccccc2OC)cc1`, the inhibition was 53.7% (active).

With `Cc1cccc(-n2c(=O)c3c(C)c(C)sc3n(CC(N)=O)c2=O)c1`, the inhibition is 0.549% (inactive).

On to `CC(=O)c1cc(C#N)c(N2CCCCC2)nc1C`, for which the inhibition was 12.8% (inactive).

For `Cn1c(-c2ccco2)nc2cc3ccccc3cc21`, the inhibition was 50.6% (active).

As to `O=C(C1CCCCC1)N1C[C@@H]2N[C@H](C1)C2c1ccc(-c2cccc(F)c2)cc1` (stereo partly specified), the inhibition was 26.1% (inactive) and -22.9% (inactive).

With `O=C(CCC(=O)c1cccs1)NC1CCCCCC1`, the inhibition was -60% (inactive).

On to `N#C[C@@H]1N[C@H](CO)[C@@H]1c1ccc(/C=C/c2ccccc2)cc1`, for which the inhibition is -33.7% [at 25 µM] (inactive).

`O=C(CSc1ccccc1)Nc1cccc(S(=O)(=O)N2CCCCC2)c1`: the inhibition is -2.87% (inactive).

Consider `NC(c1csc(NC(=O)Nc2cccc(C(F)(F)F)c2)n1)C1CCCCC1` (stereo unspecified), for which the inhibition was 76.7% (active).

`Cc1cccn2c(CNCC(C)Oc3cccnc3)c(C(=O)N3CCOCC3)nc12` (stereo unspecified): the inhibition was 9.25% (inactive).

Turning to `COc1ccc2ccccc2c1CNc1nnnn1C`, the inhibition is -1.14% (inactive).

As to `CCCNC(=O)c1ccc(Cl)c(Cl)c1`, the inhibition was 0.458% (inactive).

Regarding `CCOC(=O)c1ccc[n+](CC(=O)Nc2ccccc2OC(F)F)c1`, the inhibition is -5.94% (inactive).

Take `COCCNC(=O)CSc1nc(N)c(NC(=O)c2ccco2)c(=O)[nH]1`: the inhibition is 6.02% (inactive).

Take `CCOc1ccc(S(=O)(=O)NCCC(=O)N2CCCCCCC2)cc1`: the inhibition is 7.35% (inactive).

For the compound `CCC(C)N(C(=O)COC(=O)c1nc(Cl)ccc1Cl)C1CCS(=O)(=O)C1` (stereo unspecified), the inhibition was 3.49% (inactive).

For the compound `O=C(Cc1ccccn1)N1CC(=O)N2[C@H](CO)[C@@H](c3ccc(C#CC4CCCC4)cc3)[C@H]2C1`, the inhibition is -16.2% (inactive).

For `Cn1cnc(S(=O)(=O)N2CCCCN3[C@@H](CO)[C@@H](c4ccc(C#CC5CCCC5)cc4)[C@@H]3C2)c1`, the inhibition is 2.82% [at 25 µM] (inactive).

Consider `Fc1ccc(-c2ccc(NCCN3CCOCC3)nn2)cc1`, for which the inhibition was -11.3% (inactive).

`N#C[C@@H]1[C@H](c2ccc(C#CC3CCCCC3)cc2)[C@@H](CO)N1S(=O)(=O)c1ccccc1`: the inhibition was 51.3% (active).

`O=C(Nc1ccc2c(c1)OCCO2)C1CCCC1`: the inhibition was 97.3% (active).

For `CCC(=O)Nc1nnc(S(=O)(=O)N2CCCc3ccccc32)s1`, the inhibition was 5.48% (inactive).

With `O=C(OCC(=O)N1CCCC1=O)c1cc(S(=O)(=O)N2CCOCC2)ccc1Cl`, the inhibition is 17.8% (inactive).

Consider `CS(=O)(=O)N1[C@H](C#N)[C@H](c2ccc(C#CC3CCCC3)cc2)[C@H]1CO`, for which the inhibition is -13.6% [at 25 µM] (inactive).

Take `CCOc1ccc(NC(=O)NNC(=O)c2ccc(Cl)cc2Cl)cc1`: the inhibition was 10.3% (inactive).

`O=C(COC(=O)c1ccc(F)cc1)Nc1ccc2c(c1)OCO2`: the inhibition is -50.8% (inactive).

For `COc1ccc2c(c1)c1ncn(Cc3ccccn3)c(=O)c1n2C`, the inhibition was 56.2% (active).

Take `CC(C)C#Cc1ccc([C@@H]2[C@@H](C#N)N(C(=O)C3CC3)[C@@H]2CO)cc1`: the inhibition is 3.05% [at 25 µM] (inactive).

`CC(C)NC(=O)N(C)C[C@H]1Oc2ccc(N(C)C)cc2CC(=O)N(C)C[C@@H]1C`: the inhibition was 6.49% (inactive).

Take `COc1cccc(NC(=O)COC(=O)c2ccc3ccccc3n2)c1`: the inhibition is -7.67% (inactive).

As for `COc1cc(C(=O)Nc2ncccc2C)ccc1OCC(=O)N1CCOCC1`, the inhibition was 6.83% (inactive).

For `O=C(COC(=O)Cc1ccc([N+](=O)[O-])cc1)NC1CCCCCC1`, the inhibition is 2.86% (inactive).

On to `O=C(Nc1nnc(Cc2ccccc2)s1)c1cnccn1`, for which the inhibition was -14% (inactive).

`N#C[C@H]1[C@H](c2ccc(C#Cc3ccc(F)cc3)cc2)[C@@H](CO)N1C(=O)C1CCCC1`: the inhibition was 58.9% (active).

As to `CS(=O)(=O)N1C[C@@H]2C(c3ccccc3)[C@H](C1)N2CC(F)(F)F` (stereo partly specified), the inhibition was 8.84% (inactive) and 23.5% (inactive).

For `O=C1COc2c1ccc(O)c2O`, the inhibition is 12.2% (inactive).

Turning to `CSCCC(NC(=O)c1ccco1)C(=O)NCCc1ccc(F)cc1` (stereo unspecified), the inhibition is 0.567% (inactive).

Take `N/C(=N\OC(=O)c1ccc([N+](=O)[O-])cc1)c1ccccn1`: the inhibition is 68.1% (active).

As to `CC(C)NC(=O)N(C)C[C@H]1Oc2ccc(NS(C)(=O)=O)cc2C(=O)N(C)C[C@@H]1C`, the inhibition was 0.384% (inactive).

`CC(=O)Nc1cccc(C(=O)OCC(=O)NCc2cc(C)c(O)c(C)c2)c1`: the inhibition was -53.4% (inactive).

Take `Cc1onc(-c2ccccc2)c1-c1nnc(COC(=O)c2ccc(N(C)C)cc2)o1`: the inhibition is 27.4% (inactive).

Turning to `O=C(COC(=O)c1ccncc1)Nc1ccc2c(c1)OCO2`, the inhibition was -1.31% (inactive).

On to `CN(C)CCNC(=O)Nc1cccc(Cl)c1Cl`, for which the inhibition is 7.22% (inactive).

On to `CC(C)NC(=O)N1[C@H](C#N)[C@H](c2ccc(C#CC3CCCCC3)cc2)[C@H]1CO`, for which the inhibition was 52.1% (active).

In the case of `CCCNC(=O)C1CC(=O)N(c2ccc(OCc3ccccc3)cc2)C1` (stereo unspecified), the inhibition is -7.3% (inactive).

For the compound `Cc1ccc(S(=O)(=O)N2CCN(C(=O)Cc3sc(C)nc3-c3ccc(F)cc3)CC2)c(C)c1`, the inhibition was -8.23% (inactive).

As to `CC(NC(=O)c1ccccc1)C(=O)Nc1ccccc1` (stereo unspecified), the inhibition was 3.04% (inactive).

In the case of `Cc1ccc(S(=O)(=O)NCCC(=O)NCc2ccc(Cl)cc2)cc1C`, the inhibition is 0.373% (inactive).

Consider `Cc1ccc2c(c1)c1ncn(CCC3=CCCCC3)c(=O)c1n2C`, for which the inhibition is -13.8% (inactive).

Turning to `NC(c1ccccc1)c1csc(NC(=O)Nc2cccc(C(F)(F)F)c2)n1` (stereo unspecified), the inhibition is 75% (active).

Turning to `C/C=C/c1ccc(OCC(O)CN2CCCCCCC2)c(OC)c1` (stereo unspecified), the inhibition is 0.219% (inactive).

As for `N#C[C@H]1[C@@H](c2ccc(C#CC3CCCC3)cc2)[C@H](CO)N1C(=O)Nc1ccc(F)cc1`, the inhibition is 12% (inactive).

For `O=C(C[C@H]1C=C[C@@H](NC(=O)c2cnccn2)[C@H](CO)O1)NCc1ccccc1F`, the inhibition is 3.55% [at 25 µM] (inactive).

Take `Cc1cccc(-c2ccc(C3[C@@H]4CN(C(=O)Nc5ccc(C(F)(F)F)cc5)C[C@H]3N4)cc2)c1` (stereo partly specified): the inhibition is 55.5% (active).

Turning to `CCN1CC(CN(C)Cc2nc(-c3ccc(Cl)cc3)no2)CC1=O` (stereo unspecified), the inhibition is 2.41% (inactive).
